Laboratory results taken from paper PMC4336329 (PLoS ONE, 2015).
In all, about 310,000 compounds went through this assay and about 14,000 (4.5%) showed an effect of 50% or more. The effect is printed as a negative number. The sample as a whole holds a higher share of strong results than the screen did.

Molecular target: human ether-à-go-go-related gene (hERG) potassium channel (human, UniProt Q12809)
Test: primary screen, population patch clamp on CHO cells stably expressing hERG; higher = less effect of the substance
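Note: peak tail current of the secondary pulse compared with the same well before compound.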

human ether-à-go-go-related gene (hERG) potassium channel, sequence (Q12809 whole entry, looked up): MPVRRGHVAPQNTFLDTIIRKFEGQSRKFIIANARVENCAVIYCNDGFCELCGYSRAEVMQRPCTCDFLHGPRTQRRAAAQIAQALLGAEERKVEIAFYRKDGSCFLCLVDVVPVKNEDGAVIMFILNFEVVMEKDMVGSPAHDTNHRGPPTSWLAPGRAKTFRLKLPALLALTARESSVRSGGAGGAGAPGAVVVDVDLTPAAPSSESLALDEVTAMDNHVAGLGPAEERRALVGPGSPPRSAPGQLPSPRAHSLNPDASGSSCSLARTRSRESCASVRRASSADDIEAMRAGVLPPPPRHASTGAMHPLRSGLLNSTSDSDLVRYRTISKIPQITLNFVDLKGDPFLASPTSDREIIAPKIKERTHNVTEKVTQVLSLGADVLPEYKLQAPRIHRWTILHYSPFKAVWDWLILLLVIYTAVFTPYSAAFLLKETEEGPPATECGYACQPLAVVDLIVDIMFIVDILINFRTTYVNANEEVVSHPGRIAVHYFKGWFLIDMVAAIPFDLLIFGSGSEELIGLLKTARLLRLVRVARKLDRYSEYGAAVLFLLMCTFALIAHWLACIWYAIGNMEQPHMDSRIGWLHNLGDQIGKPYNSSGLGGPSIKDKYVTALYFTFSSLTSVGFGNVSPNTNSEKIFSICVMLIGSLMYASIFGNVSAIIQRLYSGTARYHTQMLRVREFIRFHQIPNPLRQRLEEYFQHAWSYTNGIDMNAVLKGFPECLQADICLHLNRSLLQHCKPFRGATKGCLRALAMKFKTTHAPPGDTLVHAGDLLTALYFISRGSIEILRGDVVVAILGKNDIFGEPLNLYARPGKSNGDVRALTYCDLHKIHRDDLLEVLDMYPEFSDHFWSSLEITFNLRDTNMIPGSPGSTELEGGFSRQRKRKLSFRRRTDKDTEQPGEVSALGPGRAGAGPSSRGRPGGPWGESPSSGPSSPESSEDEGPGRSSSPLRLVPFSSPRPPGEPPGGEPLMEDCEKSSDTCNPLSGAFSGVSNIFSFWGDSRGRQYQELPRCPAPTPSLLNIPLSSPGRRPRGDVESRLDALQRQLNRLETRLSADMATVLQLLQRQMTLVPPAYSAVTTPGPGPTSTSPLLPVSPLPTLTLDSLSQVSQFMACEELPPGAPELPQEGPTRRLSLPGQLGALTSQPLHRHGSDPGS

Compound	hERG current change (%, negative = inhibition) at 10uM
CC(C)CN(C(=O)CCC(=O)OCc1ccc(Cl)cc1Cl)c1c(N)n(CC(C)C)c(=O)[nH]c1=O	-47.3%
Cc1ccc(S(=O)(=O)Nc2cc(C(=O)O)ccc2N2CCCCC2)cc1	9.4%
CCSC(C)CC1C/C(=N/O)c2c(C)noc2C1 (centres unmarked)	-63.4%
CS(=O)(=O)c1ccc(-n2c(=O)n(Cc3ccccc3)c(=O)c3[nH]cnc32)cc1	-45.7%
COc1ccc(N2CCN(c3ncnc4scc(-c5ccc(F)cc5)c34)CC2)cc1	-0.492%
CCCCCCCC[n+]1cccc2c3ccccc3ccc21.[I-]	-84.3%
Cc1cccc2c1NC(C)CC2C.Cl (centres unmarked)	8.01%
COCCN(CC(=O)Nc1cccc(C)c1C)C(=O)c1cc(-c2cccs2)nn1-c1ccccc1	1.14%
O=[N+]([O-])c1ccc(Sc2ccccn2)nc1	10.8%
COc1ccccc1C(=O)NCC(c1cccs1)N1CCc2ccccc21 (centres unmarked)	1.26%
CC1CCC(C(C)C)C(OC(=O)Cn2c(-c3ccc(F)cc3)[n+](C)c3ccccc32)C1.[Cl-] (centres unmarked)	-76.3%
C/C=C/C1=CC(=O)C[C@H](c2ccc(F)cc2)C1	-34.3%
O=S(=O)(c1ccc(Br)cc1)N1CCN(c2ccc3nnc(-c4ccccc4)n3n2)CC1	-32%
c1ccc2c(c1)CCN(Cc1nnnn1Cc1ccc3c(c1)OCO3)C2	-3.1%
Cc1ccc(C(C)C)cc1OCCCCN1CCCC1	-49%
Cc1cc(-c2nn(-c3ccccc3F)cc2CN2CCN(c3ccncc3)CC2)c(C)s1	-94.3%
CCc1nn(C(C)C(=O)NCCN2CCN(c3cccc(C)c3C)CC2)c(=O)c2cc3occc3n12 (centres unmarked)	-65.3%
O=c1c2ccccc2nc(/C=C/c2ccc3c(c2)OCO3)n1-c1cccc(O)c1	-7.38%
CCOC(=O)N1CCC(N(CCN(C)C)C(=S)Nc2ccccc2C)CC1	3.33%
CC1CCc2sc(C(=O)NCCCn3ccnc3)cc2C1 (centres unmarked)	-1.07%
CCOc1ccc(NC2OCC(O)C(O)C2O)c([N+](=O)[O-])c1 (centres unmarked)	33.2%
c1ccc(-c2onc(-c3ccco3)c2-c2ccc3c(c2)OCO3)cc1	2%
CSCCC1NC(=S)N(Cc2ccccc2)C1=O (centres unmarked)	16.3%
O=C(CSc1nc2ncccc2[nH]1)Nc1ccc2c(c1)OCO2	9.63%
Cc1nc2ccccc2n1-c1nc(-c2ccco2)cc(C(F)(F)F)n1	5.46%
O=C(NC1CCS(=O)(=O)C1)/C(=C\c1ccco1)NC(=O)c1ccccc1 (centres unmarked)	1.36%
